Source: PubChem BioAssay (NCATS)
Values joined by “and” are separate entries in the source; they are usually repeats but may differ in a detail not shown here. Equal entries are not always repeated. Inconclusive results are not listed. Active and inactive are the calls of the source. Unless noted, calls follow the shape of the full dose curve.

Experiments:
[1] = target: Bile acid receptor (Homo sapiens) (UniProt Q96RI1); assay: qHTS assay for small molecule agonists of farnesoid X receptor signaling (AID 588527); conditions: HEK293T FXR-UAS-bla, beta-lactamase ratio, 16 h; activation: stronger effect = higher value;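 also: series mostly up to about 77 µM; 0% = vehicle basal and 100% = reference agonist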
Bile acid receptor (Homo sapiens), sequence (Q96RI1 whole entry, looked up): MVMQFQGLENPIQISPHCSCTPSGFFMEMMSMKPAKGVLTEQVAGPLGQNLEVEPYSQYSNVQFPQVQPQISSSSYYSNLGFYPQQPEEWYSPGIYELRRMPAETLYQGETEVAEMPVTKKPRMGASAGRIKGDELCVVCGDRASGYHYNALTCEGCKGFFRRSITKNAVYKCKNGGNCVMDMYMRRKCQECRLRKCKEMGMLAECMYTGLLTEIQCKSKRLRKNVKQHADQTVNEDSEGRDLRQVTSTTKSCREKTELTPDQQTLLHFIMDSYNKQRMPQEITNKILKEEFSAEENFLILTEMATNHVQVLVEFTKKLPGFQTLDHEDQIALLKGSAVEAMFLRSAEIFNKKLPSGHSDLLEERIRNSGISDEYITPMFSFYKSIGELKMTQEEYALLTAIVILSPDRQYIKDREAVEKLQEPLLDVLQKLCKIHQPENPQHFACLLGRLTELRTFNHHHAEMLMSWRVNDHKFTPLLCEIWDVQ
Summary of the method: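 Quantitative HTS used FXR-UAS-bla HEK293T cells with 16 h compound incubation at 37 C. EC50 values came from concentration-response curves normalized to chenodeoxycholic acid.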

[2] = target: Peroxisome proliferator-activated receptor delta (Homo sapiens) (UniProt Q03181); assay: qHTS assay for small molecule agonists of peroxisome proliferator-activated receptor delta signaling (AID 588534);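 also: 0% = DMSO basal wells and 100% = positive control agonist at 10 µM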
Peroxisome proliferator-activated receptor delta (Homo sapiens), sequence (Q03181 whole entry, looked up): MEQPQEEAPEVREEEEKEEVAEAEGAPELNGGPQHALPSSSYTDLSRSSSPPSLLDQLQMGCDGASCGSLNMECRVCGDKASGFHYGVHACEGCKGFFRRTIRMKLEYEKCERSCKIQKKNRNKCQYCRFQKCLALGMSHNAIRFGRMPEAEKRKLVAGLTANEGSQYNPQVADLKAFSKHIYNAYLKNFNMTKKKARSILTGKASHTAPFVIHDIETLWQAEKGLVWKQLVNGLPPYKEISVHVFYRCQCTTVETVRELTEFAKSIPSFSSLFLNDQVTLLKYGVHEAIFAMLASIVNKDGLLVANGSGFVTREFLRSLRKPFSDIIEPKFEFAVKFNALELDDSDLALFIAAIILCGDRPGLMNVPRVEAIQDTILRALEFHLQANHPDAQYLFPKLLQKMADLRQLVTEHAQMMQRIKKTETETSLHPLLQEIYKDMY
Summary of the method: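 EC50 and efficacy values derive from Hill fits of a concentration series in a beta-lactamase reporter cell assay. Exposure is 18 hrs at 37 C, with CCF4 fluorescence as the readout.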

[3] = qHTS assay for small molecule antagonists of peroxisome proliferator-activated receptor delta signaling (AID 588535; active = well fitted inhibition curve with a large enough effect in the signal ratio, with a control signal flat, not every such curve was filed as active; the % refers to the signal ratio;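 as to max response: cells co-treated with a PPAR-delta agonist as stimulator during compound exposure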); conditions: HEK293T PPARd-UAS-bla, beta-lactamase FRET ratio, 18 h; 460 nm channel
Summary of the method: (§1)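 Beta-lactamase reporter read-out (405 nm excitation, 460/530 nm emission) after CCF4 loading for 2 hrs at RT. HEK293T PPAR-delta-UAS-bla cells, 2% charcoal/dextran FBS, compounds for 18 hrs at 37 C. Hill fit gave IC50 and efficacy.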

[4] = target: Peroxisome proliferator-activated receptor delta (Homo sapiens) (UniProt Q03181); assay: as above
Summary of the method: as §1

[5] = qHTS assay for small molecule agonists of retinoid X receptor alpha signaling (AID 588544); conditions: HEK293T RXRa-UAS-bla, beta-lactamase reporter, 18 h; 530 nm emission;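 as to activation: 0% = DMSO basal wells and 100% = reference agonist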
[6] = target: Retinoic acid receptor RXR-alpha (Homo sapiens) (UniProt P19793); assay: as above
Retinoic acid receptor RXR-alpha (Homo sapiens), sequence (P19793 whole entry, looked up): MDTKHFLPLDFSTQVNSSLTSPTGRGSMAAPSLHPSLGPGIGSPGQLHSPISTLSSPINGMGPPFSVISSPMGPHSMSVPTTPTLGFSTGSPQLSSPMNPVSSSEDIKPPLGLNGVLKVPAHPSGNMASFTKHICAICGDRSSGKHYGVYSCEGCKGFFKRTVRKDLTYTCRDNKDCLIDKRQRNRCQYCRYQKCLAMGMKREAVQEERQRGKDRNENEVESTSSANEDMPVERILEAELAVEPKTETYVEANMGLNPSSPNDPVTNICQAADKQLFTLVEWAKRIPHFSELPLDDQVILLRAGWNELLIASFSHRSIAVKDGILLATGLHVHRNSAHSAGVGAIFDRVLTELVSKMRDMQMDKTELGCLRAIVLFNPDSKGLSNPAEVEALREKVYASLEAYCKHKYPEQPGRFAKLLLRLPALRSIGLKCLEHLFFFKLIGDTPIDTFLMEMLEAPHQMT

[7] = target: Thyroid hormone receptor beta (Homo sapiens) (UniProt P10828); assay: qHTS assay for small molecule agonists of thyroid hormone receptor beta signaling (AID 588545)
Thyroid hormone receptor beta (Homo sapiens), sequence (P10828 whole entry, looked up): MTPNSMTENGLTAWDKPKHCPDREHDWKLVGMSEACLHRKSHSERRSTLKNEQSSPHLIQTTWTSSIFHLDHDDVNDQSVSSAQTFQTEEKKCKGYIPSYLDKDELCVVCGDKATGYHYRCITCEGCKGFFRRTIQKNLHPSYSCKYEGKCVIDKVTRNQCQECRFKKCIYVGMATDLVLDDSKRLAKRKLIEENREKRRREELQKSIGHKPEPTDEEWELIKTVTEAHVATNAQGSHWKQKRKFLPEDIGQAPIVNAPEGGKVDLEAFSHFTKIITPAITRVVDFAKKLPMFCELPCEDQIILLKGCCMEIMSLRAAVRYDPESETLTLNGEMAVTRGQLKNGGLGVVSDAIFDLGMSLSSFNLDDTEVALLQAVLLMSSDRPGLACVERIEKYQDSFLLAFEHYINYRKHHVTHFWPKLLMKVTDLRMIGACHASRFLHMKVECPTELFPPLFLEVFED
Summary of the method: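 Agonist activity was read as beta-lactamase CCF4 fluorescence (405 ex, 460/530 em), scaled between DMSO (0%) and 10 nM T3 (100%), then Hill-fitted for EC50 and efficacy. HEK 293 TR-UAS-bla cells in 2% charcoal/dextran FBS medium were exposed 18 h at 37 C.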

[8] = target: Thyroid hormone receptor beta (Homo sapiens) (UniProt P10828); assay: qHTS assay for small molecule antagonists of thyroid hormone receptor beta signaling (AID 588547; active = well fitted inhibition curve with a large enough effect in the signal ratio, with a control signal flat, not every such curve was filed as active; the % refers to the signal ratio;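 also: cells stimulated with 0.4 nM T3 agonist during compound exposure; series mostly up to about 77 µM; % is scaled to controls: 0 for no effect and ±100 for the full control effect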); conditions: TR-UAS-bla HEK293, beta-lactamase ratio, antagonist mode, 18 h
Summary of the method: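 TR-UAS-bla GripTite HEK293 cells in 2% charcoal/dextran FBS medium; compounds 0.59 nM to 92 uM with T3 at 0.4nM final, 18 h at 37 C. Beta-lactamase read by CCF4 fluorescence (460/530 nm); Hill fits gave IC50 and efficacy.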

[9] = qHTS assay for small molecule activators of the nuclear factor-kappa B (NF-kB) signaling pathway (AID 651749; active = well fitted activation curve with a large enough effect in the signal ratio; the % refers to the signal ratio; also: series mostly up to about 77 µM; % of control where 0% means no effect); conditions: NF-kB-bla ME-180 cells, beta-lactamase FRET ratio, 16 h; activation: stronger effect = higher value
Summary of the method: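 NF-kB-bla ME-180 cells, 2,000/well; 23 nL compound or DMSO pinned; 16 hr, 37C/5% CO2; beta-lactamase FRET read-out.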

[10] = qHTS assay for environmental chemicals that activate the Aryl hydrocarbon Receptor (AhR) signaling pathway (AID 651777; active = well fitted curve in the direction sought with a large enough effect; an effect the other way counts as inactive or inconclusive; also: nearly all actives have a fitted effect of over 15% in size; also: potency is read from the fitted curve at half-maximal effect; as to activation: % of control where 0% means no effect); conditions: 1A2-DRE human hepatoma cells, luciferase, 24 h; activation: stronger effect = higher value
Summary of the method: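 1A2-DRE human hepatoma reporter line; 1,200 cells/well; cmpd or DMSO 24 h, 37 C/5% CO2; One-Glo 30 min RT; luciferase lum.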

[11] = target: Peroxisome proliferator-activated receptor alpha (Homo sapiens) (UniProt Q07869); assay: qHTS assay for small molecule agonists of the peroxisome proliferator-activated receptor alpha (PPARalpha) signaling pathway (AID 651778; active = well fitted curve in the direction sought with a large enough effect; an effect the other way counts as inactive or inconclusive; also: % of control where 0% means no effect); conditions: PathHunter PPARalpha complementation, chemiluminescence, 6 h; max response: stronger effect = higher value
Peroxisome proliferator-activated receptor alpha (Homo sapiens), sequence (Q07869 whole entry, looked up, the tested form may be a part): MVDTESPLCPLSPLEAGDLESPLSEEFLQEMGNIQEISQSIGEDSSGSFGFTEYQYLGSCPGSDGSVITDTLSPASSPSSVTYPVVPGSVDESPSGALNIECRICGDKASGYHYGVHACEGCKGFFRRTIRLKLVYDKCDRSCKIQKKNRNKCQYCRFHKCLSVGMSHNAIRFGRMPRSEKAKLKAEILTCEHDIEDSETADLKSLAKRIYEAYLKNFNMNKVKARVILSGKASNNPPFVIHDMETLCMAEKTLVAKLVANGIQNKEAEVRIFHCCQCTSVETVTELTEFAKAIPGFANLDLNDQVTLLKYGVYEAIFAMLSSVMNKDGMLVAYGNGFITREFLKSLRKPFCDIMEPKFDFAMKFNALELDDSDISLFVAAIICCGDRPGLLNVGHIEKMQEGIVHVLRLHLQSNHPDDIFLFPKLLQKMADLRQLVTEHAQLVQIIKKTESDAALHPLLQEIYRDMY
Summary of the method: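 Enzyme-fragment complementation assay in which ligand-bound PPARalpha translocates and forms an active enzyme that generates chemiluminescence. Cells were plated overnight, exposed to compound for 6 hr at 37 C, and then given detection reagent for 60 min at room temperature.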

[12] = qHTS assay for small molecule agonists of the antioxidant response element (ARE) signaling pathway measured by Nrf2-dependant transcriptional activity (AID 720636; active = well fitted curve in the direction sought with a large enough effect in the repeat runs; an effect the other way counts as inactive or inconclusive; also: potency is read from the fitted curve at half-maximal effect;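 as to activation: HepG2 cells with an ARE-driven luciferase reporter; % of control where 0% means no effect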)
Summary of the method: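 Cells: ARE-luc HepG2 with Nrf2-responsive luciferase. Medium contained 1% dialyzed FBS. Compound exposure lasted 16 hr at 37 C and 5% CO2, followed by ONE-Glo luciferase detection.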

[13] = qHTS assay for small molecule agonists of the antioxidant response element (ARE) signaling pathway measured by Nrf2-dependant transcriptional activity - cell viability counter screen (AID 720653; active = well fitted curve in the direction sought with a large enough effect in the repeat runs; an effect the other way counts as inactive or inconclusive; also: % is scaled to controls: 0 for no effect and ±100 for the full control effect); conditions: ARE-bla HepG2 viability, CellTiter-Glo ATP luminescence, 16 h; max response: stronger effect = lower value
Summary of the method: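 ARE-bla HepG2 cells treated with compounds for 16 h at 37C; this counter screen measures viability as intracellular ATP by CellTiter-Glo luminescence after 30 min at room temperature.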

[14] = qHTS assay for cell viability of HEK293 cells (AID 743288; active = well fitted curve in the direction sought with a large enough effect; an effect the other way counts as inactive or inconclusive; also: % is scaled to controls: 0 for no effect and ±100 for the full control effect; nearly all actives have a fitted effect of over 50% in size); conditions: ATP luminescence (CellTiter-Glo), 18 h; max response: stronger effect = lower value
Summary of the method: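 Viable-cell counts were inferred from luciferase-based ATP content in HEK293 cells seeded at 2,000/well, pre-incubated ≥5 h, then dosed with DMSO-solubilised compounds for 18 h at 37 C.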

[15] = qHTS assay for cell viability of the p53RE-bla HCT-116 cell line (AID 743292; active = well fitted curve in the direction sought with a large enough effect; an effect the other way counts as inactive or inconclusive; also: % is scaled to controls: 0 for no effect and ±100 for the full control effect; nearly all actives have a fitted effect of over 55% in size)
Summary of the method: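 HCT-116 p53RE-bla cells seeded 4,000/well; 5 h at 37 C; compound (DMSO) added; 16 h at 37 C; CellTiter-Glo added, 30 min RT; luminescence read.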

[16] = target: Nuclear receptor subfamily 1 group I member 2 (Rattus norvegicus) (UniProt Q9R1A7); assay: qHTS assay for small molecule activators of the rat pregnane X receptor (rPXR) signaling pathway (AID 651751; call rule not given here; also: 0% is about no effect); conditions: rPXR reporter cells, luciferase (One-Glo), 24 h
Nuclear receptor subfamily 1 group I member 2 (Rattus norvegicus), sequence (Q9R1A7 whole entry, looked up): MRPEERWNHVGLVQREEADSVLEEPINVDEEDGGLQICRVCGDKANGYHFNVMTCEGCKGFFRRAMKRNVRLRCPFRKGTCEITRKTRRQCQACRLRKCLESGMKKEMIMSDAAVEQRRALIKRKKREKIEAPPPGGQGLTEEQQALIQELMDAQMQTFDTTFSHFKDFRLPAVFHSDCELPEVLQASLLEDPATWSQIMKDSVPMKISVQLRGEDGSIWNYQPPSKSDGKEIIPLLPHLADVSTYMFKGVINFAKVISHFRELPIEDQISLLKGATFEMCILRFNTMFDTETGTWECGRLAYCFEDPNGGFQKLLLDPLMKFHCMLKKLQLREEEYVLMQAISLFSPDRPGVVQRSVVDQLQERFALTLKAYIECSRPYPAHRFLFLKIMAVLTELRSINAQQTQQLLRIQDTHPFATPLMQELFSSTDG

[17] = target: Voltage-gated inwardly rectifying potassium channel KCNH2 (Homo sapiens) (UniProt Q12809); assay: qHTS Assay for Small Molecule Inhibitors of the Human hERG Channel Activity (AID 588834; active = well fitted curve in the direction sought with a large enough effect; an effect the other way counts as inactive or inconclusive;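 also: top concentration of the series differs between compounds; % is scaled to controls: 0 for no effect and ±100 for the full control effect; lower thallium flux fluorescence means stronger hERG block; nearly all actives have a fitted effect of over 50% in size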)
Voltage-gated inwardly rectifying potassium channel KCNH2 (Homo sapiens), sequence (Q12809 whole entry, looked up): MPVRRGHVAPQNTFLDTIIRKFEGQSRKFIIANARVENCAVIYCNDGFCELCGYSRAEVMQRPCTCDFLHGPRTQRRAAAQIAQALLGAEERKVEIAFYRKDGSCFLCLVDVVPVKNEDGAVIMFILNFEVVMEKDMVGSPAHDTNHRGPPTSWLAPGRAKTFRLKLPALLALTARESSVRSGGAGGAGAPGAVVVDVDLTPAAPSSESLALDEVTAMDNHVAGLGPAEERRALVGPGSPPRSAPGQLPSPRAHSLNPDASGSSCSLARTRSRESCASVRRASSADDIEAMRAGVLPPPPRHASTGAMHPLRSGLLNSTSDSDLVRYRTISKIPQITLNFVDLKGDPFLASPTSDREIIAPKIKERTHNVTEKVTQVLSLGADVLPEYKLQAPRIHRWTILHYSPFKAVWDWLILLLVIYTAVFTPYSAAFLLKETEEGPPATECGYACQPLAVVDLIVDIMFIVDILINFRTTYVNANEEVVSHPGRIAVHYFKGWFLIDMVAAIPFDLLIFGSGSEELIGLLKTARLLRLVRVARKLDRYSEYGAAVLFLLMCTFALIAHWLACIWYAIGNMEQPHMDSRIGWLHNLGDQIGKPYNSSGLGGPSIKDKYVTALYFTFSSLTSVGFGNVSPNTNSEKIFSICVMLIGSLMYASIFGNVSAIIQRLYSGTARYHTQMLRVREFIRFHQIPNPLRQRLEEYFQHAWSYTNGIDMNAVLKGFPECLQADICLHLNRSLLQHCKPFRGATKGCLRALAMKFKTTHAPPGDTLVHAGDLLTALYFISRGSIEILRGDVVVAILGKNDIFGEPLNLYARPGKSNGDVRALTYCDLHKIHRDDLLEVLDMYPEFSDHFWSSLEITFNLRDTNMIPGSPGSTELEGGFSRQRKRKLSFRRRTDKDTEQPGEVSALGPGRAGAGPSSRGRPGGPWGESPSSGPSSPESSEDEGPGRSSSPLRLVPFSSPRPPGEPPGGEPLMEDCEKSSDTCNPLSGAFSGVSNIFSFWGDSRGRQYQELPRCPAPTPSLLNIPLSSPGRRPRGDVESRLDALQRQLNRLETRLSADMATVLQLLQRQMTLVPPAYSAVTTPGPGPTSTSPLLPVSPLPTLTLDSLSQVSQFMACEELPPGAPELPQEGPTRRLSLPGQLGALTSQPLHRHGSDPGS
Summary of the method: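 Step 1: BacMam hERG transduction of U2OS, 4 hrs RT. Step 2: overnight 37 °C, plate 2000 cells/well, 4 hr. Step 3: FluxOR load, compound 10 min, stimulate, read fluorescence.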

[18] = qHTS assay for small molecule antagonists of the retinoid-related orphan receptor gamma (ROR-gamma) signaling pathway - cell viability counter screen (AID 720652; active = well fitted curve in the direction sought with a large enough effect in the repeat runs; an effect the other way counts as inactive or inconclusive;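 also: CHO reporter cells with doxycycline-induced ROR-gamma expression; series mostly up to about 92 µM; compound exposure lasted 16 hr before ATP read; % is scaled to controls: 0 for no effect and ±100 for the full control effect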)
Summary of the method: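 ATP-based viability readout in the ROR-gamma reporter CHO cells after 16 hr compound exposure under doxycycline induction.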

[19] = qHTS assay for small molecule agonists of the antioxidant response element (ARE) signaling pathway (AID 651741; active = well fitted activation curve with a large enough effect in the signal ratio; the % refers to the signal ratio; also: potency is read from the fitted curve at half-maximal effect)
Summary of the method: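 HepG2 ARE-bla reporter cells, 2,000/well; 5 h settle at 37 C/5% CO2; compound pin transfer (23 nL, DMSO); 16 h at 37 C; LiveBLAzer B/G FRET substrate, 2 h RT; fluorescence intensity read.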

[20] = target: Cytochrome P450 3A4 (Homo sapiens) (UniProt P08684); assay: qHTS Assay for Activators of Cytochrome P450 3A4 (AID 885; active = well fitted curve in the direction sought with a large enough effect; an effect the other way counts as inactive or inconclusive; also: nearly all actives have a fitted effect of over 65% in size)
Cytochrome P450 3A4 (Homo sapiens), sequence (P08684 whole entry, looked up): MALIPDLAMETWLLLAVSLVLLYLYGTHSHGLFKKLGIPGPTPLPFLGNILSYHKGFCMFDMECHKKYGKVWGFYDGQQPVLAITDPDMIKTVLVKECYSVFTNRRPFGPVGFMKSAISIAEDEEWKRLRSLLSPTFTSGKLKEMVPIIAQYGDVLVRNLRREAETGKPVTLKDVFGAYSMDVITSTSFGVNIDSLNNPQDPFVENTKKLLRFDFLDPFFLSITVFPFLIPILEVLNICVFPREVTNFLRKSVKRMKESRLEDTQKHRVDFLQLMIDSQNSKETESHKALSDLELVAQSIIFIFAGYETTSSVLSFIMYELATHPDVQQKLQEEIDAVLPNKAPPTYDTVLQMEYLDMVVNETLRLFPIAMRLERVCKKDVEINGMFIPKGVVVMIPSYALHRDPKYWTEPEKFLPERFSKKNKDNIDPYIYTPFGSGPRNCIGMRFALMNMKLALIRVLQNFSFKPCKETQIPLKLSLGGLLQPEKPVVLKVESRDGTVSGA
Summary of the method: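 Using 20nM recombinant human CYP3A4 in potassium phosphate (200mM), substrate Luciferin-PPXE at 25uM, luminescent luciferin detection followed a 60-min RT NADPH reaction; data scaled to 57 uM ketoconazole.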

[21] = target: Nuclear receptor ROR-gamma (Homo sapiens) (UniProt P51449); assay: qHTS assay for small molecule antagonists of the retinoid-related orphan receptor gamma (ROR-gamma) signaling pathway (AID 651802; active = well fitted curve in the direction sought with a large enough effect; an effect the other way counts as inactive or inconclusive;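 also: CHO cells with doxycycline-induced ROR-gamma expression; luciferase reporter luminescence driven by ROR response element; series mostly up to about 92 µM; % is scaled to controls: 0 for no effect and ±100 for the full control effect; nearly all actives have a fitted effect of over 60% in size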)
Nuclear receptor ROR-gamma (Homo sapiens), sequence (P51449 whole entry, looked up): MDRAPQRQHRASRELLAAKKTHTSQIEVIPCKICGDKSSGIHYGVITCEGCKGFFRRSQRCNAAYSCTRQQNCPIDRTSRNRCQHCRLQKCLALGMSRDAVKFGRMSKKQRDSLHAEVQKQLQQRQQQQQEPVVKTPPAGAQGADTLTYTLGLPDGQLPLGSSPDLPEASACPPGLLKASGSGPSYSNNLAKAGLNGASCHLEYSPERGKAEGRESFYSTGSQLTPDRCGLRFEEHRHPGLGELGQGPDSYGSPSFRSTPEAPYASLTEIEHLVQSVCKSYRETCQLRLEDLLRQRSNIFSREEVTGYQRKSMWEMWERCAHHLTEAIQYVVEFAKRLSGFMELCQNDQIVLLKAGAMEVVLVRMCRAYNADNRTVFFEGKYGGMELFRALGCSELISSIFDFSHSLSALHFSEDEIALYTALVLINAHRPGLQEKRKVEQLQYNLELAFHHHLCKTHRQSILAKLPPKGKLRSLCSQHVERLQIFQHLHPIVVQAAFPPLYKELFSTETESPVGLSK
Summary of the method: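 Doxycycline-induced reporter activity in engineered CHO cells (TET-inducible ROR, RORE-LUC) was measured by luminescence after 16hr compound exposure at 37C.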

[22] = target: Cytochrome P450 3A4 (Homo sapiens) (UniProt P08684); assay: qHTS Assay for Inhibitors and Substrates of Cytochrome P450 3A4 (AID 884; active = well fitted curve in the direction sought with a large enough effect; an effect the other way counts as inactive or inconclusive; also: potency is read from the fitted curve at half-maximal effect; nearly all actives have a fitted effect of over 50% in size)
Summary of the method: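 Luminescent readout of luciferin produced by CYP3A4 (20 nM) dealkylation of Luciferin-PPXE, 25 uM (its KM). NADPH-driven reaction ran 60 min at RT after 10 min compound preincubation; data scaled to 57 uM ketoconazole as 100% inhibition.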

With CCOP(=O)(OCC)Oc1ccc([N+](=O)[O-])cc1 the activation [1] was 2.69% (inactive), the outcome [2] was “inactive” and the max response [3] was -45.6%. For the same molecule, the Potency [4] was “inactive”, the max response [5] was -4.35% and the Potency [6] was “inactive”. The Potency [7] was “inactive”, the activity change % (negative = inhibition) [8] was -16.8% (inactive) and the activation [9] was 0.546% (inactive). The activation [10] was 0.386% (inactive), the max response [11] was -2.58% (inactive) and the Potency [12] was “inactive”. For the same molecule, the max response [13] was -9.88% (inactive), the max response [14] was -2.61% (inactive) and the Potency [15] was “inactive”. The max response [16] was 3.26% (inactive).
With O=S(=O)(O)c1ccc(N=Nc2cc(S(=O)(=O)O)c3ccccc3c2O)c2ccccc12 the activation [1] was 2.06% (inactive) and the outcome [2] was “inactive”.
With c1ccccc1 the activation [1] was -0.124% (inactive) [middle of 4 runs], the outcome [2] was “inactive” and the max response [3] was -9.22% and -21.5% and 24.9%. The Potency [4] was “inactive”, the max response [5] was -2.6% and -9.93% and -11.1% and the Potency [6] was “inactive”. For the same molecule, the Potency [17] was “inactive” and the Potency [18] was “inactive”.
For c1ccc(-c2ccc(-c3ccccc3)cc2)cc1, the activation [1] was 2.41% (inactive), the outcome [2] was “inactive” and the Potency [19] was 19.3 µM (active).
In the case of c1ccc2cc3c(ccc4ccccc43)cc2c1, the activation [1] is reported as 2.13% (inactive), the Potency [19] is reported as 12.2 µM (active) and the Potency [10] is reported as 22.4 µM (active). The Potency [12] was 30.6 µM (active).
With CCCCC(CC)COC(=O)CCCCC(=O)OCC(CC)CCCC (stereo not drawn) the Potency [20] was “inactive”, the activation [1] was -0.368% (inactive) and -0.458% (inactive) and the outcome [2] was “inactive”. The activity change % (negative = inhibition) [8] was 4.91% (inactive) and the Potency [21] was “inactive”.
In the case of Cc1ccc2ccc3cccc4ccc1c2c34, the Potency [22] is reported as 25.1 µM (active), the Potency [20] is reported as “inactive” and the activation [1] is reported as -4.07% (inactive). The outcome [2] was “inactive” and the Potency [17] was “inactive”.
